Values joined by “and” are separate entries in the source; they are usually repeats but may differ in a detail not shown here. Identical values can stand only once. About 2,000 (36%) of roughly 5,500 compounds were called active. Inconclusive results (about 18%) are left out. No stated cut-off is given here; in the data, active means normalized growth mostly below about 0.91 (no sharp cut-off); inconclusive means no clear call, values can overlap the other calls; inactive means mostly above about 0.92. Some of the results follow.
Assay: chemical genetic growth profiling, strain panel (AID 1159580);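 further: tested at 20 µM; growth read once vehicle control cultures reached saturation at 30 °C; 1 = growth at the plate median or of vehicle wells; lower values mean less growth of the strain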
Conditions: S. cerevisiae deletion strains, growth OD

Measured: normalized growth

CC(=O)OCC(=O)[C@@]1(O)CCC2C3C[C@H](C)C4=CC(=O)C=CC4(C)C3[C@@H](O)CC21C (stereo partly specified)
inactive: locus YAL013W, strain DEP1, active compounds read low 1.01 | locus YAL021C, strain ccr4, active compounds read low 1.03 | locus YAL026C, strain drs2, active compounds read low 1.03 | locus YAL030W, strain snc1, active compounds read low 1.01 | locus YBL061C, strain skt5, active compounds read low 1.01 | locus YBR009C, strain hhf1, active compounds read low 0.985 | locus YBR021W, strain FUR4, active compounds read low 0.968 | locus YBR023C, strain chs3, active compounds read low 1.02 | locus YBR171W, strain sec66, active compounds read low 1.03 | locus YBR229C, strain ROT2, active compounds read low 1.01 | locus YBR231C, strain swc5, active compounds read low 1.01 | locus YBR279W, strain paf1, active compounds read low 1.01 | locus YCL011C, strain gbp2, active compounds read low 1.02 | locus YCL016C, strain dcc1, active compounds read low 1.01 | locus YCL029C, strain bik1, active compounds read low 1.01 | locus YCL061C, strain MRC1, active compounds read low 1.03 | locus YCL069W, strain vba3, active compounds read low 1.03 | locus YCR088W, strain abp1, active compounds read low 1.02 | locus YDL005C, strain med2, active compounds read low 1.01 | locus YDL035C, strain GPR1, active compounds read low 1.01 | locus YDL040C, strain nat1, active compounds read low 1.01 | locus YDL074C, strain BRE1, active compounds read low 0.994 | locus YDL101C, strain DUN1, active compounds read low 1.01 | locus YDL134C, strain PPH21, active compounds read low 1.01 | locus YDL185W, strain tfp1, active compounds read low 1.01 | locus YDL192W, strain arf1, active compounds read low 1 | locus YDR001C, strain nth1, active compounds read low 1.01 | locus YDR069C, strain doa4, active compounds read low 1.02 | locus YDR101C, strain arx1, active compounds read low 1 | locus YDR137W, strain rgp1, active compounds read low 1.03 | locus YDR150W, strain NUM1, active compounds read low 1.01 | locus YDR159W, strain sac3, active compounds read low 0.995 | locus YDR162C, strain NBP2, active compounds read low 0.992 | locus YDR195W, strain ref2 1.01 | locus YDR297W, strain sur2, active compounds read low 0.994 | locus YDR318W, strain mcm21, active compounds read low 1.01 | locus YDR334W, strain swr1, active compounds read low 1.02 | locus YDR335W, strain msn5, active compounds read low 1.02 | locus YDR388W, active compounds read low 1.01 | locus YDR392W, strain spt3, active compounds read low 1.03 | locus YDR502C, strain sam2, active compounds read low 0.989 | locus YEL003W, strain gim4, active compounds read low 1.02 | locus YEL037C, strain rad23, active compounds read low 1.02 | locus YEL061C, strain CIN8 (second series), active compounds read low 1.02 | locus YEL061C, strain CIN8, active compounds read low 1.01 | locus YER015W, strain faa2, active compounds read low 1.01 | locus YER016W, strain bim1, active compounds read low 1.03 | locus YER110C, active compounds read low 1.01 | locus YER111C, strain swi4, active compounds read low 1.02 | locus YER155C, strain BEM2 (second series), active compounds read low 1.05 | locus YER155C, strain BEM2, active compounds read low 1.01 | locus YER167W, strain BCK2, active compounds read low 1.01 | locus YFR010W, strain ubp6, active compounds read low 0.996 | locus YGL078C, strain dbp3, active compounds read low 1 | locus YGL086W, strain mad1, active compounds read low 1.02 | locus YGL167C, strain pmr1, active compounds read low 1.02 | locus YGL173C, strain kem1, active compounds read low 1.03 | locus YGL227W, strain vid30, active compounds read low 1.02 | locus YGL240W, strain doc1, active compounds read low 1 | locus YGL248W, strain PDE1, active compounds read low 1 | locus YGL253W, strain hxk2, active compounds read low 1.01 | locus YGR078C, strain PAC10, active compounds read low 0.996 | locus YGR135W, strain pre9, active compounds read low 0.982 | locus YGR229C, strain SMI1, active compounds read low 1 | locus YGR252W, strain gcn5, active compounds read low 1.03 | locus YHR013C, strain ard1, active compounds read low 1.03 | locus YHR027C, strain rpn1, active compounds read low 1.01 | locus YHR030C, strain SLT2, active compounds read low 1.01 | locus YHR079C, strain IRE1 (second series), active compounds read low 1.01 | locus YHR079C, strain IRE1, active compounds read low 1.02 | locus YHR094C, strain hxt1, active compounds read low 1.01 | locus YHR129C, strain ARP1, active compounds read low 1.02 | locus YHR142W, strain chs7, active compounds read low 1.01 | locus YHR200W, strain rpn10, active compounds read low 1 | locus YIL066C, strain RNR3, active compounds read low 1.02 | locus YIL073C, strain SPO22, active compounds read low 1.03 | locus YIL125W, strain kgd1, active compounds read low 1.01 | locus YIR030C, strain dcg1, active compounds read low 0.997 | locus YJL092W, strain hpr5, active compounds read low 1.02 | locus YJL095W, strain BCK1 (second series), active compounds read low 1.01 | locus YJL095W, strain BCK1, active compounds read low 1.01 and 1.02 | locus YJL115W, strain asf1, active compounds read low 1.02 | locus YJL129C, strain trk1, active compounds read low 1.02 | locus YJL134W, strain LCB3, active compounds read low 1 | locus YJL154C, strain vps35, active compounds read low 1.02 | locus YJL164C, strain tpk1, active compounds read low 1.01 | locus YJL166W, strain qcr8, active compounds read low 1.01 | locus YJL168C, strain set2, active compounds read low 1.01 | locus YJL187C, strain SWE1 (second series), active compounds read low 1.02 | locus YJR043C, strain POL32, active compounds read low 0.999 | locus YJR066W, strain TOR1, active compounds read low 0.99

From PubChem BioAssay AID1159580 (chemical genetic matrix, 2015)
